VACV Venus inh: qHTS for Stage-Specific Inhibitors of Vaccinia Orthopoxvirus: Venus Reporter Primary qHTS. hit rate 0.46% among 330,000. Vaccinia virus Venus reporter expression, fluorescence. Potency, µM (series often up to 36.5 µM), hits mostly inhibitors; calls by dose curve; tested in A549 cells; further: nearly all actives have a fitted effect of over 30% in size
FMDV antiviral: High Throughput Screening for Foot and Mouth Disease Virus Antivirals; FMDV antiviral cell-based qHTS; Potency, µM (top dose mostly 57.9 µM), hits mostly inhibitors; hit rate 1.2% among 410,000; AID 1159524, 2015; calls by dose curve; tested in HEK293T cells; further: read-out not given here; nearly all actives have a fitted effect of over 45% in size
MARV entry inh: qHTS for inhibitors of binding or entry into cells for Marburg Virus | Marburg virus pseudotyped entry inhibition, cell reporter | Potency, µM (highest dose often 37.8 µM), hits mostly inhibitors | hit rate 1.8% among 300,000 | AID 540276, 2011; calls by dose curve; tested in HEK293 cells
VACV mCherry inh: qHTS for Stage-Specific Inhibitors of Vaccinia Orthopoxvirus: mCherry Reporter Primary qHTS. Vaccinia virus mCherry reporter infection, fluorescence. Potency, µM (doses to about 36.5 µM), usual class: inhibitors. hit rate 0.63% among 310,000. AID 720579, 2013; calls by dose curve; tested in A549 cells; further: nearly all actives have a fitted effect of over 35% in size
LASV entry inh: qHTS for Inhibitors of binding or entry into cells for Lassa Virus; AID 540256, 2011; hit rate 1.2% among 300,000; Lassa virus pseudotype entry inhibition, cell reporter; Potency, µM (doses to about 37.9 µM), most hits filed as inhibitors; calls by dose curve; tested in HEK293 cells; further: nearly all actives have a fitted effect of over 50% in size
Of the large screens only hits and unclear results are named; the others gave an inactive call. Hits are enriched below; roughly 3.2% of the tested compounds scored in any of these assays.

CO[C@H]1[C@H](NC(=O)c2cccs2)c2ccccc2C12CCN(Cc1cccn1-c1cccnc1)CC2	none (no result: MARV entry inh, LASV entry inh)
Oc1ccc(/C=N/Nc2cc(N3CCOCC3)nc(N3CCOCC3)n2)cc1O	VACV Venus inh inconclusive, FMDV antiviral inconclusive, MARV entry inh inconclusive
Cc1nn(CC(=O)NCCCN2CCCC2=O)c(C)c1[N+](=O)[O-]	MARV entry inh 11.2µM, VACV mCherry inh inconclusive, LASV entry inh inconclusive
COc1ccc(/C=N/NC(=O)c2ccc(N)cc2)cc1Cn1cc([N+](=O)[O-])cn1	MARV entry inh 7.9µM, VACV mCherry inh inconclusive, LASV entry inh inconclusive
CCc1ccccc1NC(=O)C1CCCN(c2cnccn2)C1 (configuration not stated)	MARV entry inh inconclusive
COc1ccc2nc(SCC(C)=O)c(C#N)cc2c1	MARV entry inh inconclusive, LASV entry inh 5.6µM
Cc1ccc(S(=O)(=O)c2nc(-c3ccccc3F)oc2N2CCCCC2)cc1	MARV entry inh inconclusive, LASV entry inh inconclusive
Cc1ccc(-c2nnc(Nc3cccc(O)c3)c3ccccc23)cc1S(=O)(=O)N1CCOCC1	LASV entry inh inconclusive (no result: MARV entry inh)
COC(=O)[C@@H]1CCCN1Cc1ccc2c(c1)CN(Cc1cccc(Cl)c1)CCO2	none (no result: MARV entry inh, LASV entry inh)
c1ccc2c(N3CCCCCC3)nc(CN3CCCCC3c3nccs3)nc2c1 (configuration not stated)	VACV mCherry inh inconclusive (no result: MARV entry inh, LASV entry inh)
COc1ccc(/C=N/NC(=O)c2ccn[nH]2)cc1Cn1cc([N+](=O)[O-])cn1	none
Cc1ccc(NC(=O)N2CCN3CCCCC3C2)cc1C (configuration not stated)	none (no result: MARV entry inh)
Cc1cnc(-n2ncc(C(=O)NCCN3CCOCC3)c2C(C)C)nc1-c1ccc(F)cc1	none (no result: MARV entry inh, LASV entry inh)
O=C(Nc1ccccc1F)c1nc[nH]c1C(=O)NCc1ccccc1	VACV Venus inh inconclusive (no result: MARV entry inh, LASV entry inh)
Cc1ccc(NC(=O)/C=C/c2ccco2)nc1	VACV Venus inh inconclusive, MARV entry inh 7.08µM, VACV mCherry inh inconclusive, LASV entry inh inconclusive
CC(=O)O[C@H]1C[C@@H]2CC[C@@H]3[C@H](CC[C@]4(C)C(=O)CC[C@@H]34)[C@@]2(C)C[C@@H]1OC(C)=O	FMDV antiviral inconclusive (no result: MARV entry inh, LASV entry inh)
Cc1cccc(OCc2nnc(SCC(=O)N3CCCC3)o2)c1	none
COc1cc(=O)n2c(c1C(=O)NCc1ccco1)CCN(C(=O)c1ccccc1-c1ncc[nH]1)CC2	none (no result: MARV entry inh, LASV entry inh)
CN(C)CC1CCC/C(=C\c2ccc(OC(=O)/C=C/c3ccccc3)cc2)C1=O (configuration not stated)	FMDV antiviral 39.8µM
Cc1ccc2nc(NC(=O)Cc3cccs3)sc2c1	MARV entry inh inconclusive (no result: VACV Venus inh, VACV mCherry inh)
CCc1cc(=O)oc2c3c(c(Cl)cc12)OCN(Cc1cccc(OC)c1)C3	none
COc1ccc(-c2nc(CS(=O)(=O)CC(=O)NCc3ccccc3OC)c(C)o2)cc1	none (no result: VACV Venus inh, MARV entry inh, VACV mCherry inh, LASV entry inh)
Cc1ccc(S(=O)(=O)N2CC(C)N(C(=O)N3CCOCC3)C2C)cc1 (configuration not stated)	none
CN(C)c1ccc(CNC(=O)c2cc3cc(S(=O)(=O)N4CCCCC4)ccc3n2C)cc1	LASV entry inh 10µM (no result: MARV entry inh)
CC(=O)OCC1OC(OC2C[C@]3(C)C(CC(O)C4C([C@](C)(CCC=C(C)C)OC5OC(CO)C(O)C(O)C5O)CC[C@]43C)[C@@]3(C)CCC(O)C(C)(C)C23)C(O[C@@H]2OC(C)C(O)C(O)C2O)C(O)C1O (some centres not stated)	none (no result: MARV entry inh, LASV entry inh)
C#CCOCCOCCOCCNc1nc(N2CCN(C(=O)CCCCCCCCCCNC(=O)[C@@H](CCSC)n3cc(CCO)nn3)CC2)nc(N2CCN(C(=O)CCCCCCCCCCNC(=O)[C@H]([C@@H](C)CC)n3cc(CCCCCN)nn3)CC2)n1	VACV Venus inh 10µM, FMDV antiviral inconclusive (no result: MARV entry inh, LASV entry inh)
Cc1ccc(C(C)C)cc1NC(=O)Nc1ccc([N+](=O)[O-])cc1	VACV Venus inh 10µM, FMDV antiviral inconclusive, VACV mCherry inh inconclusive (no result: MARV entry inh, LASV entry inh)
COc1ccc(-c2c3c(cc(C)[n+]2[O-])oc2ccc(OC)cc23)cc1	FMDV antiviral 28.2µM, LASV entry inh inconclusive
COc1ccc(/C=C/C(=O)c2ccccc2)cc1COc1ccccc1F	FMDV antiviral 20µM, MARV entry inh inconclusive (no result: VACV Venus inh, VACV mCherry inh)
CCSC1(SCC)N=C(N)C2(C#N)C(c3ccc(F)cc3)C12C#N (configuration not stated)	FMDV antiviral 14µM, MARV entry inh inconclusive, LASV entry inh inconclusive
N#CCCN(C(=O)COC(=O)c1ccc(Cl)nc1)c1ccc2c(c1)OCCO2	none (no result: MARV entry inh, LASV entry inh)
COCCn1ccc2c(OCC(=O)NCc3ccccc3)cccc2c1=O	LASV entry inh 1.58µM
CC1CN(C(=O)/C=C/c2ccc([N+](=O)[O-])s2)CC(C)O1 (configuration not stated)	VACV Venus inh inconclusive, MARV entry inh 11µM, VACV mCherry inh inconclusive, LASV entry inh inconclusive
COc1ccc(-c2[nH]c(-c3cccc(OC)c3)nc2SCC(=O)Nc2ccc3c(c2)OCO3)cc1	LASV entry inh 7.94µM
Cc1ccc(C[n+]2c(-c3ccc(C)cc3)cc(-c3ccc(C)cc3)cc2-c2ccc(C)cc2)cc1	VACV Venus inh 3.55µM, FMDV antiviral inconclusive, VACV mCherry inh inconclusive (no result: MARV entry inh, LASV entry inh)
CC(C)(C)n1cccc1/C=C1\C(=O)NC(=O)N(c2ccccc2)C1=O	none
COc1cccc(NC(=O)COC(=O)c2cc(S(=O)(=O)N3CCOCC3)ccc2C)c1	MARV entry inh 18µM
C/C(=N\NC(=O)C(C)n1nc(C)c([N+](=O)[O-])c1C)c1ccccc1O (configuration not stated)	VACV Venus inh inconclusive, MARV entry inh 9.2µM, VACV mCherry inh inconclusive, LASV entry inh 13µM
O=C(Oc1c(Cl)cc(Cl)c2cccnc12)c1ccco1	VACV Venus inh inconclusive, FMDV antiviral inconclusive, MARV entry inh inconclusive, VACV mCherry inh 12.6µM, LASV entry inh inconclusive
Cc1cccc(C)c1NC(=O)CNC(=O)CCC(=O)c1cccs1	none (no result: VACV Venus inh, VACV mCherry inh)
CCCCC(=NCCc1c(C)[nH]c2ccc(OC)cc12)C1=C(O)CC(c2ccccc2)CC1=O (configuration not stated)	FMDV antiviral inconclusive, MARV entry inh 7.94µM, VACV mCherry inh inconclusive, LASV entry inh inconclusive
CN1CCN2c3ncccc3Cc3ccccc3[C@@H]2C1	none (no result: MARV entry inh, LASV entry inh)
Cc1cccc(-c2nc(SCC(=O)Nc3ccc4c(c3)OCCO4)c(-c3ccccc3)[nH]2)c1	MARV entry inh inconclusive, LASV entry inh inconclusive
CCN(CC)CCNC(=S)Nc1ccc2nc(N3CCCC3)cc(C)c2c1	MARV entry inh 4.11µM, LASV entry inh inconclusive (no result: VACV Venus inh, VACV mCherry inh)
Cc1ccc(NS(=O)(=O)c2ccc(C(=O)NC3CCN(Cc4ccccc4)CC3)cc2)cc1	VACV Venus inh inconclusive, FMDV antiviral inconclusive, MARV entry inh inconclusive, VACV mCherry inh inconclusive, LASV entry inh 11µM
Cn1c(N)c(C(=O)COC(=O)c2ccccc2C(=O)c2ccc(Cl)c([N+](=O)[O-])c2)c(=O)n(C)c1=O	VACV Venus inh inconclusive, FMDV antiviral inconclusive, MARV entry inh 11µM, VACV mCherry inh inconclusive, LASV entry inh inconclusive
